Hits are enriched below; roughly 1.8% of the tested compounds scored in any of these assays.
sdo1 growth: restores growth of sdo1-depleted yeast. S. cerevisiae sdo1-depleted JHY4D growth rescue, OD600 30 h; hits give high values; pdr5 snq2 efflux-pump mutant strain. AID 817. z-score at 10 µM. 140,000 compounds, 0.21% hits;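 active means z-score above 3 at both the 24 hr and the 30 hr optical density reads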;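 further: z-score against mean and SD of all compound wells on the same plate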
Measles CPE: protection of cells from measles virus | Measles virus-infected cells, CPE protection, absorbance | protection (pct of control), % at 4 µM | 140,000 compounds, 1.5% hits | AID 841; in the data active means protection mostly above about 24%, no sharp cut-off; inactive means mostly below about 26%
Phagocytosis inh: macrophage phagocytosis inhibition; J774A.1 macrophage IgG-bead phagocytosis, imaging; inhibition, % at 5 µM; 110,000 compounds, 0.07% hits; AID 1029;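 active means inhibition above the mean of the plate negative controls plus 5 SD, cut at about 13% in these data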;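 further: phagocytic index as fraction of beads internalized from green versus red external bead signal; plate controls were DMSO negative control for no effect and cytochalasin-D positive control for full effect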
SDO1 rescue DR: confirmation of growth rescue in SDO1-depleted yeast, bone marrow failure. shares compounds with sdo1 growth. S. cerevisiae JHY4D (SDO1-depleted) growth rescue, OD600, 30 h; hits give high values; efflux-deficient strain, SNQ2 and PDR5 mutated. OD recovery (no concentration beside the values). 440 compounds, 44% hits. AID 949;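 active means yeast growth recovered at 30 hours, either rising with dose fitted slope above 0.001 or with average optical density gain above 0.07, some results past the limit were not filed as active; inactive means growth falling with dose or no effect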;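 further: gain in OD600 from 0 h to 30 h averaged across all seven doses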
Active calls of the source: *; nt = no result shown.

SMILES | sdo1 growth | Measles CPE | Phagocytosis inh | SDO1 rescue DR
COc1cc(C2NC(=O)NC(C)=C2C(=O)OCc2ccccc2)ccc1O (configuration not stated) | 0.87 | 16.4 | 2.5 | nt
O=C(CCCn1c(=O)[nH]c2cc(Cl)ccc2c1=O)NCCC1=CCCCC1 | 6.74* | 12.8 | -1.3 | 0.0914*
C[n+]1ccccc1COc1ccc(C(C)(C)C)cc1 | 0.13 | 5.5 | -4.9 | nt
O=C1COc2ccc(C(=O)COC(=O)c3ccc4ccccc4n3)cc2N1 | 1.69 | 3.1 | 0.3 | 0.0985*
O=[N+]([O-])c1ccc(-n2nncc2-c2ccc(Cl)cc2)cc1 | -0.04 | 20.1 | -2.0 | nt
O=C(COC(=O)CC1CC2CCC1C2)NC(=O)NCc1ccco1 (configuration not stated) | -0.62 | 11.3 | nt | nt
Cc1cc(C(=O)Nc2sc3c(c2C#N)CCC(C)C3)cs1 (configuration not stated) | 2.25 | 0.7 | -4.3 | 0.0555
Cc1ccc(S(=O)(=O)/N=C(\c2ccc(F)cc2)n2c(C)nc3ccccc32)cc1 | 0.19 | 2.6 | nt | nt
Cn1nc(-c2ccc(C(=O)N3CCN(Cc4ccccc4)CC3)cc2)c2ccccc2c1=O | -0.21 | 9.1 | -0.2 | nt
COC(=O)C1=C(C)NC(C)=C(C(=O)OC)C1c1ccc(OC(=O)c2ccco2)cc1 | 10.3* | 3.4 | 2.4 | 0.079*
CC(=O)c1cccc(NC(=O)Nc2ccc3c(c2)N(C)C(=O)CS3)c1 | 0.65 | 20.6 | -0.5 | nt
O=C(NCCN1C(=O)S/C(=C/c2ccccc2)C1=O)C1CCCN1C(=O)c1cccs1 (configuration not stated) | 0.19 | 11.3 | -7.4 | nt
CCCOC(=O)Nc1ccc(S(=O)(=O)Nn2cnnc2)cc1 | 0.43 | 14.5 | -0.5 | nt
CC1=Nn2c(nnc2-c2n[nH]c3c2CCC3)SC1 | 0.09 | 31.8 | -0.7 | nt
Cc1cc(C)nc(NC(=O)c2c(-c3ccccc3Cl)noc2C)c1 | -1.37 | 13.3 | -3.7 | nt
CCCOc1ccc(N2C(=O)CC(N3CCOCC3)C2=O)cc1 (configuration not stated) | -0.07 | 9.6 | 1.6 | nt
COc1ccc(CCNC(=O)CSc2nncn2N)cc1OC | 0.26 | 14.8 | -0.3 | nt
CCOC(=O)c1sc(NC(=O)CSc2nnnn2-c2ccc(C)c(C)c2)nc1C | 1.53 | 5.0 | -1.3 | 0.0997*
COc1ccc(-c2cc(C(=O)O)[nH]n2)cc1OC | 0.1 | 2.1 | 0.0 | nt
CCCCOC(=O)Nc1ccc(S(=O)(=O)Nn2cnnc2)cc1 | 3.74* | 18.1* | 0.8 | 0.115*
CC(C)(C)SCCNC(=O)/C=C/c1cccc([N+](=O)[O-])c1 | -0.51 | 6.7 | -0.1 | nt
COc1ccc(/C=N/NC(=O)Cn2c(Cc3ccc(OC)c(OC)c3)nc3ccccc32)cc1 | 1.22 | 4.6 | -3.4 | nt
Cc1c(Cl)cccc1NC(=S)NCc1cccs1 | -0.08 | 29.9 | -5.1 | nt
Cc1ccccc1CSCC(=O)N/N=C/c1cccs1 | -0.31 | 6.4 | nt | nt
O=C(O)c1ccccc1NS(=O)(=O)c1ccc2c3c(cccc13)C(=O)N2 | 0.47 | 8.1 | -1.6 | nt
SMILES | sdo1 growth | Measles CPE | Phagocytosis inh | SDO1 rescue DR
COc1cc(/C=C/C(=O)c2ccc(NS(=O)(=O)c3ccc(C)cc3)cc2)ccc1OC(F)F | -0.16 | 4.8 | 0.1 | nt
COc1cccc(C(=O)Nc2ccc(NC(=O)C3CC3)cn2)c1 | 2.36 | 10.5 | nt | 0.0837*
CCOC(=O)C1CCC2(CC1)C(C#N)=C(N)Oc1n[nH]c(C)c12 (configuration not stated) | 1.73 | 4.9 | nt | nt
COc1cc(CNCc2ccccn2)ccc1OCc1ccc(Cl)cc1 | 0.39 | 3.5 | 0.4 | nt
COc1ccc(-c2nc3nc(C)cc(C)n3n2)cc1 | 12.6* | 5.4 | -1.0 | 0.063
CCCC(=O)Nc1ccc(C#Cc2ccccc2)cc1 | -0.11 | 5.8 | nt | nt
CCCc1nc(N2CCOCC2)c(C#N)c2c1CCCC2 | -0.52 | 29.2 | -0.5 | nt
CCCc1nnc(NC(=O)C(CC)OC(=O)c2cc(C)nc3ccccc23)s1 (configuration not stated) | 12.2* | 29.1 | nt | 0.0392
CCOc1ccc(-n2c(O)c(/C=N/NC(=O)C3COc4ccccc4O3)c3ccccc3c2=O)cc1 (configuration not stated) | 0.62 | 13.1 | -5.3 | nt
Cc1cccc2c1N1C(=O)c3c(C(=O)O)cccc3C1CC2C (configuration not stated) | -0.4 | 18.2 | nt | nt
COc1cc(/C=N/NC(=O)c2ccoc2C)ccc1O | 2.59 | 25.2 | -5.7 | 0.074*
Cc1ccc2c(CC(=O)NNC(=O)c3ccccc3)coc2c1 | 6.68* | 34.0 | -2.1 | 0.084*
COc1ccccc1CNC(=O)CCC(=O)Nc1nnc(C(C)C)s1 | 0.18 | 18.3 | 0.2 | nt
COc1cc(CNCc2ccccn2)ccc1OCc1cccc(Cl)c1 | 7.74* | 7.2 | nt | 0.072*
Cc1ccc(-n2[nH]c(C)c(C=Nc3cc(C)ccn3)c2=O)cc1 | 9.38* | 2.8 | -0.3 | 0.0704*
CCOC(=O)C1=C(NC(=S)NC(=O)c2ccccc2)c2ccccc2CC1(C)CC (configuration not stated) | 0.35 | 24.7 | -11.1 | nt
Cc1cccc(NC(=O)COC(=O)CNC(=O)C2CCCCC2)c1 | 5.72* | 2.5 | 0.2 | 0.0673
Cc1nn(C(=O)c2ccccc2)c2c1C(=O)CC(C)(C)C2 | 0.43 | 9.5 | -1.2 | nt
O=C(CSc1nnc(NCc2ccccc2)s1)N1CCOCC1 | 0.85 | 7.6 | 4.0 | nt
COC(=O)C1=NN(c2ccccc2)C2(S1)SC(C(C)=O)=C(C)N2c1ccccc1 (configuration not stated) | -1.33 | 10.2 | nt | nt
CC(=O)C1C(c2ccc(Br)cc2)C2C(C)=NN=C2CC1(C)O (configuration not stated) | 2.08 | 10.1 | -4.8 | nt
C/C(=N/NC(=O)c1ccc(C)s1)c1cccc(NC(=O)COc2ccc(Cl)cc2Cl)c1 | 1.65 | 18.0 | 0.6 | 0.0625
CCCCOC(=O)c1ccc(NC(=O)COC(=O)CSc2nc(C)cc(C)n2)cc1 | -0.65 | 17.2 | -2.6 | nt
COCCN(CCOC)S(=O)(=O)c1ccc(C(=O)Nc2nc(-c3ccccc3)c(C(=O)c3ccccc3)s2)cc1 | 0.23 | 7.5 | -3.7 | nt
C=CCOC(=O)Nc1c(C(=O)OC)[nH]c2ccccc12 | 3.87* | 6.0 | -1.0 | 0.0291
SMILES | sdo1 growth | Measles CPE | Phagocytosis inh | SDO1 rescue DR
Cc1ccc(NC(=O)Cn2cc(S(=O)(=O)c3ccc(C)cc3)c(=O)c3cc(F)ccc32)cc1 | 0.28 | 10.1 | nt | nt
COc1ccccc1NCCC(=O)OCC(=O)NC1CCCC(C)C1C (configuration not stated) | 0.16 | 9.7 | -1.8 | nt
COc1cc(/C=C/C(=O)c2ccc(NS(=O)(=O)c3ccc(C)cc3)cc2)cc(OC)c1O | 11.4* | 3.6 | -7.7 | 0.0551
Cc1ccc(C)c(OCCCC(=O)Nc2nccs2)c1 | 9.99* | 4.6 | -0.4 | 0.087*
O=C(NCCc1cccc(F)c1)/C(=C/c1cccnc1)NC(=O)c1ccccc1 | -0.82 | 14.5 | -2.2 | nt
O=C(Cn1c2c(sc1=O)C1c3ccccc3OCC1CS2)Nc1ccc(Cl)c(Cl)c1 (configuration not stated) | -1.43 | 7.5 | 7.0 | nt
CCS(=O)(=O)Nc1ccc(-c2nnc(SCC(=O)c3ccc(NC(C)=O)c(OC)c3)o2)cc1 | 2.72 | 4.3 | 0.9 | 0.061
CCOC(=O)c1cccc(NC(=O)CSc2nnc(COc3ccccc3C)o2)c1 | 1.25 | 12.1 | -0.2 | 0.054
O=C(c1ccccc1Oc1ccccc1)N1CCN(c2ccccc2)CC1 | -0.68 | 6.7 | -1.2 | nt
O=C(CCNS(=O)(=O)c1cccs1)N1CCc2ccccc2C1 | 0.66 | 1.1 | nt | nt
